Measured values published in publication PMC7862700, “An all-to-all approach to the identification of sequence-specific readers for epigenetic DNA modifications on cytosine”.

Tests used:
Experiment in all cases: DAPPL (digital affinity profiling via proximity ligation, sequencing); 10 mM Tris-HCl pH 7.5, 50 mM NaCl, 1 mM DTT, 4% glycerol, room temperature, 30 min; GST-TFs on glutathione beads, 16-mer random dsDNA library, 0.1% formaldehyde crosslink after washing; high values mean tight binding
FEV = biological target: T1, FEV (Homo sapiens, UniProt Q99581 1-238); details: protein: recombinant; tags: N-terminal GST; dsDNA, one strand shown
T1 sequence: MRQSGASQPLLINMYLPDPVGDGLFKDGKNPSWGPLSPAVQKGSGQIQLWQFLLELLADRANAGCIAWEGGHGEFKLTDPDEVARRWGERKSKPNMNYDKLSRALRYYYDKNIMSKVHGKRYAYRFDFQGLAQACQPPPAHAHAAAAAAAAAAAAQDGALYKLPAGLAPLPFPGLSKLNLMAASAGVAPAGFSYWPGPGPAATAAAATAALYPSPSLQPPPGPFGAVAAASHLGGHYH
Summary of the method: (§1)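 Binding signal is each hexamer's read frequency for a factor divided by its frequency in the tag-only sample. The factors were GST-fused human transcription factors from yeast, captured on glutathione beads, DNA-barcoded and pooled with that sample. Pools were incubated with 200 nmole of a random double-stranded 16-mer DNA library in Tris/NaCl/DTT/glycerol buffer at room temperature for 30 min, then washed, crosslinked with 0.1% formaldehyde, proximity-ligated with BsaI/T4 ligase (1 h, 37 °C), PCR-amplified and sequenced on an Illumina NextSeq500.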

ETV5 = ETV5 (Homo sapiens, UniProt P41161 1-510); details: protein: recombinant; tags: N-terminal GST; dsDNA, one strand shown
Summary of the method: as §1

HSF1 = HSF1 (Homo sapiens, UniProt Q00613 1-529); details: protein: recombinant; tags: N-terminal GST; chain copies: 3; dsDNA, one strand shown
Summary of the method: as §1

ELF4 = ELF4 (Homo sapiens, UniProt Q99607 1-663); details: protein: recombinant; tags: N-terminal GST; dsDNA, one strand shown
Summary of the method: as §1

ELK4 = biological target: T2, ELK4 (Homo sapiens, UniProt P28324-2 1-405); details: protein: recombinant; tags: N-terminal GST; dsDNA, one strand shown
T2 sequence: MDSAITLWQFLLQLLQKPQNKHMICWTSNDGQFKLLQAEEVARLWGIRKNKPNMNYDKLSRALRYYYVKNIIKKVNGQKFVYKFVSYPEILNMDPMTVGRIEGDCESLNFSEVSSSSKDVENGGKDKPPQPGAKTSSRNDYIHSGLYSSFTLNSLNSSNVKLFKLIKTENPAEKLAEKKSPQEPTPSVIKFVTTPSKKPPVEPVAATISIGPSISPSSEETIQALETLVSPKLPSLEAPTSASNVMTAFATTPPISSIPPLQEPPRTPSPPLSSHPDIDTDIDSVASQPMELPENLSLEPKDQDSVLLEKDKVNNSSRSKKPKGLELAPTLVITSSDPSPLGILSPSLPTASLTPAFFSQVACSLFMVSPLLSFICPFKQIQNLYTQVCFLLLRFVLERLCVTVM
Summary of the method: as §1

ETV2 = biological target: T3, ETV2 (Homo sapiens, UniProt O00321 1-342); details: protein: recombinant; tags: N-terminal GST; dsDNA, one strand shown
T3 sequence: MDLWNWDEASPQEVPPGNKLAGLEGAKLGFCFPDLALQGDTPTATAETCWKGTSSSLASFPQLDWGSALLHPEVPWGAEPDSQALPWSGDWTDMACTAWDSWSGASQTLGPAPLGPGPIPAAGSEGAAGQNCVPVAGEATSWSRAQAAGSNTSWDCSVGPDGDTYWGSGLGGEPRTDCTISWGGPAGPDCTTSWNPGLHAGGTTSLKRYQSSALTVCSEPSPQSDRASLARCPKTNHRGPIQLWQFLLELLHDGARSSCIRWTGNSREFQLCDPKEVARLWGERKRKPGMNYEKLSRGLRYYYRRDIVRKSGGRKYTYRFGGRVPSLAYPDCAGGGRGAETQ
Summary of the method: as §1

ELF3 = biological target: T4, ELF3 (Homo sapiens, UniProt P78545 1-371); details: protein: recombinant; tags: N-terminal GST; dsDNA, one strand shown
T4 sequence: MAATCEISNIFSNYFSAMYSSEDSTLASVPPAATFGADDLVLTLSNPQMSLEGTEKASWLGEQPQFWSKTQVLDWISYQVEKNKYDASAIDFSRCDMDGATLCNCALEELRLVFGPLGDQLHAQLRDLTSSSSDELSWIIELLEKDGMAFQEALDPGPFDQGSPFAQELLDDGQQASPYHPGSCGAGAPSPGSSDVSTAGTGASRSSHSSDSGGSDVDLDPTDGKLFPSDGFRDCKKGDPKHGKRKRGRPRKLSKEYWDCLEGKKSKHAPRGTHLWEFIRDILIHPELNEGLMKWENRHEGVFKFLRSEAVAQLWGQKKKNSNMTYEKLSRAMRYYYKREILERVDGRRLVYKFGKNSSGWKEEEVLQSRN
Summary of the method: as §1

CRX = CRX (Homo sapiens, UniProt O43186 1-299); details: protein: recombinant; tags: N-terminal GST; dsDNA, one strand shown
Summary of the method: as §1

ETV1 = ETV1 (Homo sapiens, UniProt P50549 1-477); details: protein: recombinant; tags: N-terminal GST; dsDNA, one strand shown
Summary of the method: as §1

ERF = biological target: T5, ERF (Homo sapiens, UniProt P50548 1-548); details: protein: recombinant; tags: N-terminal GST; dsDNA, one strand shown
T5 sequence: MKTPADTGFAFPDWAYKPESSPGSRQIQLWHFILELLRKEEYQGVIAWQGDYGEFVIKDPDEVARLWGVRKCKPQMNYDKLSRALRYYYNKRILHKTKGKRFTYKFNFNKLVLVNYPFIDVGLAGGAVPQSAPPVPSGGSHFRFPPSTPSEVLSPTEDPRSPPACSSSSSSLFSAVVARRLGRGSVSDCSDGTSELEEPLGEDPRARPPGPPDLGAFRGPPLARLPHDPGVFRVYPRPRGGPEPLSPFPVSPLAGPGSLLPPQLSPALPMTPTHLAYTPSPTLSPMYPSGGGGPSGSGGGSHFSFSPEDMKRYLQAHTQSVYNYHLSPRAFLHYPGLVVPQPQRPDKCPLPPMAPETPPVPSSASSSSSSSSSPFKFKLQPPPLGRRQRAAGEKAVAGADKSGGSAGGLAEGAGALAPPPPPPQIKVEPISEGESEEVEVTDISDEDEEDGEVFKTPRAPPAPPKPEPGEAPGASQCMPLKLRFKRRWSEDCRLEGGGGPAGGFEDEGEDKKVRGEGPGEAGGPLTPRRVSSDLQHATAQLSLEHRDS
Summary of the method: as §1

ETV3L = biological target: T6, ETV3L (Homo sapiens, UniProt Q6ZN32 1-361); details: protein: recombinant; tags: N-terminal GST; dsDNA, one strand shown
T6 sequence: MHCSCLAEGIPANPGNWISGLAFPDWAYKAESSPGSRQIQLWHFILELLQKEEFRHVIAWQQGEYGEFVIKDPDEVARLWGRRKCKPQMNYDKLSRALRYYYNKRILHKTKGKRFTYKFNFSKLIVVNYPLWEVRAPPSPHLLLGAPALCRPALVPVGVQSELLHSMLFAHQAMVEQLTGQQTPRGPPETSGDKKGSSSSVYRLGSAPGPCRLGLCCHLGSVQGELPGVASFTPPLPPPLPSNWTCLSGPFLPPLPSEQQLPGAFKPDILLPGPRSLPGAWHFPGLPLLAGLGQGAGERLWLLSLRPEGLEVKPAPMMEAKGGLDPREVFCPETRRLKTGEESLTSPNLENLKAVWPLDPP
Summary of the method: as §1

ETS2 = biological target: T7, ETS2 (Homo sapiens, UniProt P15036 1-469); details: protein: recombinant; tags: N-terminal GST; dsDNA, one strand shown
T7 sequence: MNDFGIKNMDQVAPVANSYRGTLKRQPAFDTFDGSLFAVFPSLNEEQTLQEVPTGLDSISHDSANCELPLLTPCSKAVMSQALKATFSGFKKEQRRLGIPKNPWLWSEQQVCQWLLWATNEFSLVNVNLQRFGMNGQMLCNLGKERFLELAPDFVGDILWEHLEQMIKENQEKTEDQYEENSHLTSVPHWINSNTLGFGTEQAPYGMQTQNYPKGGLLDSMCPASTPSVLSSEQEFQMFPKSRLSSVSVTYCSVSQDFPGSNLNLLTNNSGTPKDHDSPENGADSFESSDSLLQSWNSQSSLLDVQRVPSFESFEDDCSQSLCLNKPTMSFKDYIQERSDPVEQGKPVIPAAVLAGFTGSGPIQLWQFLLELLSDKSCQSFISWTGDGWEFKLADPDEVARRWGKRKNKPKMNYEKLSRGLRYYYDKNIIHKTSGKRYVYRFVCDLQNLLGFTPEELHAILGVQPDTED
Summary of the method: as §1

SPDEF = biological target: T8, SPDEF (Homo sapiens, UniProt O95238 1-335); details: protein: recombinant; tags: N-terminal GST; dsDNA, one strand shown
T8 sequence: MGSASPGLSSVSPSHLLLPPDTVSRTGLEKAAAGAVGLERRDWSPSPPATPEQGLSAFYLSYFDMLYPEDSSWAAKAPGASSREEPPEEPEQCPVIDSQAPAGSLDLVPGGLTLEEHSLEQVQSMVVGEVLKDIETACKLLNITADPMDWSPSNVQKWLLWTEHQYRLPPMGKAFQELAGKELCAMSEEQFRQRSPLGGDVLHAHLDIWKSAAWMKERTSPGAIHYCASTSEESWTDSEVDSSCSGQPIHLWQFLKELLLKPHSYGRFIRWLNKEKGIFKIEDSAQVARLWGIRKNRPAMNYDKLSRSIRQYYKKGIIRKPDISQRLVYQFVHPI
Summary of the method: as §1

ETV7 = biological target: T9, ETV7 (Homo sapiens, UniProt Q9Y603 1-341); details: protein: recombinant; tags: N-terminal GST; dsDNA, one strand shown
T9 sequence: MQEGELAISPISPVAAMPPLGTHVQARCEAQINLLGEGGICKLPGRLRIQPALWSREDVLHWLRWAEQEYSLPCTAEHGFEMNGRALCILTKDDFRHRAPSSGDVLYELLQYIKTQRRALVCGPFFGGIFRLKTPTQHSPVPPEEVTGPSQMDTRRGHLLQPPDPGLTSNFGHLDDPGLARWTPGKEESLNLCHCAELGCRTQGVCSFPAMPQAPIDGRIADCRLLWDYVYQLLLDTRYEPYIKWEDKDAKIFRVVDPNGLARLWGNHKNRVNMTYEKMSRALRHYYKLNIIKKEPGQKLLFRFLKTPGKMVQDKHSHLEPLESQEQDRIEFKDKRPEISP
Summary of the method: as §1

ELF5 = biological target: T10, ELF5 (Homo sapiens, UniProt Q9UKW6-2 1-255); details: protein: recombinant; tags: N-terminal GST; dsDNA, one strand shown
T10 sequence: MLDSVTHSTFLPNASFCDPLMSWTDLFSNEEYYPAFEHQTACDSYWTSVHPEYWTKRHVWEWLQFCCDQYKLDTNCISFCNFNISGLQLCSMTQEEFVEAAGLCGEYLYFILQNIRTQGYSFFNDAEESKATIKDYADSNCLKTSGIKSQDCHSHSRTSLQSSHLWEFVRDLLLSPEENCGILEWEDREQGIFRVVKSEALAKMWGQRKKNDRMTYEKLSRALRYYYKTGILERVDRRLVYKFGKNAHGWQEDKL
Summary of the method: as §1

ETV3 = biological target: T11, ETV3 (Homo sapiens, UniProt P41162-2 1-143); details: protein: recombinant; tags: N-terminal GST; dsDNA, one strand shown
T11 sequence: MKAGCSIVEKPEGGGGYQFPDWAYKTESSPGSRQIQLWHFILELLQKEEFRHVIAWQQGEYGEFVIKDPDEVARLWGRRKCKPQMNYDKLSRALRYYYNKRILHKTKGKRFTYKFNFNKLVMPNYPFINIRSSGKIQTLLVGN
Summary of the method: as §1

ETV6 = ETV6 (Homo sapiens, UniProt P41212 1-452); details: protein: recombinant; tags: N-terminal GST; dsDNA, one strand shown
Summary of the method: as §1

Chain of ETV6 (P41212 whole entry): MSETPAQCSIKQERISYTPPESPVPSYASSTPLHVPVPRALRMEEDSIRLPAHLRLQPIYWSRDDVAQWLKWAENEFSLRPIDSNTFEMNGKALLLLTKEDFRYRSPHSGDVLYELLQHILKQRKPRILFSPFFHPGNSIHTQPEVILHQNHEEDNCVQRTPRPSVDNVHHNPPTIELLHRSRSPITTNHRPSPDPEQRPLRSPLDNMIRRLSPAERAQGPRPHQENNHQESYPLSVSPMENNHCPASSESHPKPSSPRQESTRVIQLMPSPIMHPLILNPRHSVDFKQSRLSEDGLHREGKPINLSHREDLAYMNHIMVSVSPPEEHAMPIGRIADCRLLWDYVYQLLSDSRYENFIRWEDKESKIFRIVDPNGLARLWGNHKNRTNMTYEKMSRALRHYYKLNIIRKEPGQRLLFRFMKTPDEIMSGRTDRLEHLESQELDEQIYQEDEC
Chain of CRX (O43186 whole entry): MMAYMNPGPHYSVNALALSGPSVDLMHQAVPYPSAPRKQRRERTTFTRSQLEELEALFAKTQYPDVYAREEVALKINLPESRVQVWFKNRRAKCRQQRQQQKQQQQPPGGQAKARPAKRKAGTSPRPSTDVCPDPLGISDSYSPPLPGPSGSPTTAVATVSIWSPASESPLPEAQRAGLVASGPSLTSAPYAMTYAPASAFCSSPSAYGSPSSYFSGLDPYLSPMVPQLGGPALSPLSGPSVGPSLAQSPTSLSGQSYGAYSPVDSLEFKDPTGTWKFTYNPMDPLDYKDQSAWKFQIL
Chain of ETV1 (P50549 whole entry): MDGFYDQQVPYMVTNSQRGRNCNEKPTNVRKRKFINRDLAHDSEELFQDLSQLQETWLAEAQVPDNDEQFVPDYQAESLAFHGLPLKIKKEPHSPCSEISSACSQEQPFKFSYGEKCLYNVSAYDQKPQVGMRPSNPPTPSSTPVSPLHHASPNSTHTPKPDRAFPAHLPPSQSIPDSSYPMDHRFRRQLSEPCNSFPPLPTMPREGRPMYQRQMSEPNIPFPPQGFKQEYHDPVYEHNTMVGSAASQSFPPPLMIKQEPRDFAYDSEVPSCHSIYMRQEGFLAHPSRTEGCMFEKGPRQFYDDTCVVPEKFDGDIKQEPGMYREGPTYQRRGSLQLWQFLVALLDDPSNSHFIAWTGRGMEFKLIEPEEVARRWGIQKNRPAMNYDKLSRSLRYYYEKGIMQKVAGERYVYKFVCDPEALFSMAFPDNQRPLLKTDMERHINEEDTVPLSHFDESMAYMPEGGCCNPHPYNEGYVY
Chain of ELF4 (Q99607 whole entry): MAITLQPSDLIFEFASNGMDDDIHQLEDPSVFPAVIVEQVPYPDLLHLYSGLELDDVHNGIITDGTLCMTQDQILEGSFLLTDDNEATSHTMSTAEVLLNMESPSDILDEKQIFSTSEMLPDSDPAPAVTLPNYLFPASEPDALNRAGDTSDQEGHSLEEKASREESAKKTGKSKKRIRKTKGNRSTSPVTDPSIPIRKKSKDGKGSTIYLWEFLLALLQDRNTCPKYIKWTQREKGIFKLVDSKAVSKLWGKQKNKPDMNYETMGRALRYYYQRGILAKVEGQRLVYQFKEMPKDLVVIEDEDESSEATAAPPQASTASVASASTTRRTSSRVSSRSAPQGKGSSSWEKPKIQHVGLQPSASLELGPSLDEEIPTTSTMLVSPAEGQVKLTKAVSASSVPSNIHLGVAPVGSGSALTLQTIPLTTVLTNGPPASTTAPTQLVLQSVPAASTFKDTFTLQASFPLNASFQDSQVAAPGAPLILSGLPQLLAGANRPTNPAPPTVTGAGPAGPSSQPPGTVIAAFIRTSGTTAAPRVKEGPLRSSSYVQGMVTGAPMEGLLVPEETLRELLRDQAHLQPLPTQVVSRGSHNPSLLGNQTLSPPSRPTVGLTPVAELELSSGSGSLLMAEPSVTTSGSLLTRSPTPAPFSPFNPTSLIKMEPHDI
Chain of HSF1 (Q00613 whole entry): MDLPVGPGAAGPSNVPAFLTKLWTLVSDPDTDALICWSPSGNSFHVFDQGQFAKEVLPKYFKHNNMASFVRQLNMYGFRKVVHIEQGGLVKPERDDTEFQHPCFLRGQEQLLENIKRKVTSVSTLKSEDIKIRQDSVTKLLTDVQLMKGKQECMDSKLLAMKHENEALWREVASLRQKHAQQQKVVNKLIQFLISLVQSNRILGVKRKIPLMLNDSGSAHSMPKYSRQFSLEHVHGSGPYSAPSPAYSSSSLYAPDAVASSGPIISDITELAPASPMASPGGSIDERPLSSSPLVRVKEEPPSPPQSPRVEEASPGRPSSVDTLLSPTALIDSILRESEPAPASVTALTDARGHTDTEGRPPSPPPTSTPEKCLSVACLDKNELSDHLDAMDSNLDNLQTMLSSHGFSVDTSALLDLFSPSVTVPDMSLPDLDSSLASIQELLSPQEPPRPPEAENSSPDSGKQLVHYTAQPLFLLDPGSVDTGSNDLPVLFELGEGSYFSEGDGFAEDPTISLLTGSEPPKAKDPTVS
Chain of ETV5 (P41161 whole entry): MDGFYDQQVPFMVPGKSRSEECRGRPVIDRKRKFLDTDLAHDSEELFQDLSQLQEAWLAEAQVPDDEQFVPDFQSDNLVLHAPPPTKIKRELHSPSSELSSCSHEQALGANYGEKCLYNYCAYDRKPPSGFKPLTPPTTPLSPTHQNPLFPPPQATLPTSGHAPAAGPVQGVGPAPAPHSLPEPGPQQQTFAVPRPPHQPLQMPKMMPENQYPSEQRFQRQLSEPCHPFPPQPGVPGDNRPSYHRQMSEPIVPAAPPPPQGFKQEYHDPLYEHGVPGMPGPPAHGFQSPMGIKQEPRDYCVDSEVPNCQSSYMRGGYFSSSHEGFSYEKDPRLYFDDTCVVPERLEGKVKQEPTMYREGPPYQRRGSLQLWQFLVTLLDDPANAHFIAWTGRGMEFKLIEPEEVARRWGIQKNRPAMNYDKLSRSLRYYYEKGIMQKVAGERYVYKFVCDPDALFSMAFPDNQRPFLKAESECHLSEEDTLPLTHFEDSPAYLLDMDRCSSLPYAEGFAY

## ACAAAA
FEV
  binding signal: 1.19 fold enrichment (6-mer frequency, TF over GST control)
ETV5
  binding signal: 1.17 fold enrichment (6-mer frequency, TF over GST control)
HSF1
  binding signal: 1.09 fold enrichment (6-mer frequency, TF over GST control)
ELF4
  binding signal: 1.16 fold enrichment (6-mer frequency, TF over GST control)
ELK4
  binding signal: 1.15 fold enrichment (6-mer frequency, TF over GST control)
ETV2
  binding signal: 1.11 fold enrichment (6-mer frequency, TF over GST control)
ELF3
  binding signal: 1.04 fold enrichment (6-mer frequency, TF over GST control)
CRX
  binding signal: 1.05 fold enrichment (6-mer frequency, TF over GST control)
ETV1
  binding signal: 1.13 fold enrichment (6-mer frequency, TF over GST control)
ERF
  binding signal: 1.18 fold enrichment (6-mer frequency, TF over GST control)
ETV3L
  binding signal: 1.2 fold enrichment (6-mer frequency, TF over GST control)
ETS2
  binding signal: 1.2 fold enrichment (6-mer frequency, TF over GST control)
SPDEF
  binding signal: 1.11 fold enrichment (6-mer frequency, TF over GST control)
ETV7
  binding signal: 1.15 fold enrichment (6-mer frequency, TF over GST control)
ELF5
  binding signal: 1.21 fold enrichment (6-mer frequency, TF over GST control)
ETV3
  binding signal: 1.13 fold enrichment (6-mer frequency, TF over GST control)
ETV6
  binding signal: 1.17 fold enrichment (6-mer frequency, TF over GST control)

## TACATT
FEV
  binding signal: 1.19 fold enrichment (6-mer frequency, TF over GST control)
ETV5
  binding signal: 1.21 fold enrichment (6-mer frequency, TF over GST control)
HSF1
  binding signal: 1.25 fold enrichment (6-mer frequency, TF over GST control)
ELF4
  binding signal: 1.24 fold enrichment (6-mer frequency, TF over GST control)
ELK4
  binding signal: 1.09 fold enrichment (6-mer frequency, TF over GST control)
ETV2
  binding signal: 1.17 fold enrichment (6-mer frequency, TF over GST control)
ELF3
  binding signal: 1.11 fold enrichment (6-mer frequency, TF over GST control)
CRX
  binding signal: 1.25 fold enrichment (6-mer frequency, TF over GST control)
ETV1
  binding signal: 1.16 fold enrichment (6-mer frequency, TF over GST control)
ERF
  binding signal: 1.34 fold enrichment (6-mer frequency, TF over GST control)
ETV3L
  binding signal: 1.18 fold enrichment (6-mer frequency, TF over GST control)
ETS2
  binding signal: 1.19 fold enrichment (6-mer frequency, TF over GST control)
SPDEF
  binding signal: 1.18 fold enrichment (6-mer frequency, TF over GST control)
ETV7
  binding signal: 1.25 fold enrichment (6-mer frequency, TF over GST control)
ELF5
  binding signal: 1.22 fold enrichment (6-mer frequency, TF over GST control)
ETV3
  binding signal: 1.2 fold enrichment (6-mer frequency, TF over GST control)
ETV6
  binding signal: 1.29 fold enrichment (6-mer frequency, TF over GST control)
